Laboratory results as given in PubChem BioAssay (NCATS).
Results filed as inconclusive are left out. Active and inactive are the calls of the source. Unless noted, the call rests on the fitted dose curve; in most records, active means well fitted cell-killing curve with a large enough effect; inconclusive means small, poorly fitted or top-dose-only effect, or effect the other way; inactive means no such curve, though single readings can be large or run the other way.

Assays:
[1] = Quantitative High-Throughput drug screen in 47 multiple myeloma cell lines against the NCATS MIPE library collection: VP6_DJ cell viability assay (AID 1919867); further: nearly all actives have a fitted effect of over 40% in size
Summary of the method: (§1)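 Plated at 500 cells per well, myeloma lines received MIPE 4.0 compounds by pin tool. Following 48 h culture at 37 °C, CellTiter-Glo luminescence gave viability relative to DMSO and media-only controls.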

[2] = Quantitative High-Throughput drug screen in 47 multiple myeloma cell lines against the NCATS MIPE library collection: UTMC2_PLB cell viability assay (AID 1919868); conditions: CellTiter-Glo ATP luminescence, 48 h; viability (% of DMSO control): at 45.8 µM (top of the series) unless noted; further: nearly all actives have a fitted effect of over 55% in size
Summary of the method: as §1

[3] = Quantitative High-Throughput drug screen in 47 multiple myeloma cell lines against the NCATS MIPE library collection: PE2_PLB cell viability assay (AID 1919869); further: nearly all actives have a fitted effect of over 35% in size
Summary of the method: as §1

[4] = Quantitative High-Throughput drug screen in 47 multiple myeloma cell lines against the NCATS MIPE library collection: PCM6_Riken cell viability assay (AID 1919870); further: nearly all actives have a fitted effect of over 30% in size
Summary of the method: as §1

[5] = Quantitative High-Throughput drug screen in 47 multiple myeloma cell lines against the NCATS MIPE library collection: RPMI8226_ATCC cell viability assay (AID 1919871); further: nearly all actives have a fitted effect of over 30% in size
Summary of the method: as §1

[6] = Quantitative High-Throughput drug screen in 47 multiple myeloma cell lines against the NCATS MIPE library collection: OPM2_DSMZ cell viability assay (AID 1919872); further: nearly all actives have a fitted effect of over 30% in size
Summary of the method: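 Steps: seed 500 cells per well; pin-transfer MIPE 4.0 library; incubate 48 h at 37C, 5% CO2, humidified; add CellTiter-Glo, 5 min room temperature; read luminescence.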

[7] = Quantitative High-Throughput drug screen in 47 multiple myeloma cell lines against the NCATS MIPE library collection: KMS11_JCRBsus cell viability assay (AID 1919873); further: nearly all actives have a fitted effect of over 50% in size
Summary of the method: as §1

[8] = Quantitative High-Throughput drug screen in 47 multiple myeloma cell lines against the NCATS MIPE library collection: KMS28BM_JCRB cell viability assay (AID 1919874); further: nearly all actives have a fitted effect of over 35% in size
Summary of the method: as §1

[9] = qHTS drug screen for cell cycle checkpoint inhibitors in PARPi-resistant BRCA-mutant ovarian cancer cell lines. (AID 1963452; calls by dose curve); conditions: PEO1/OlaR viability, CellTiter-Glo luminescence, 96 h; for Z-AUC: stronger effect = lower value
Summary of the method: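 PEO1, PEO4 and PEO1/OlaR ovarian cancer cells, 600 per well, exposed 96 h at 37C to a dilution series. Viability read by CellTiter-Glo luminescence, normalized to DMSO and empty wells; activity summarized as Z-AUC.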

[10] = qHTS for identification of novel therapeutic agents for treatment of microphthalmiaassociated transcription factor (MiT) renal cell carcinoma (RCC) (AID 1963991; calls by dose curve); conditions: CellTiter-Glo, 48 h; for Potency: active = Z-AUC below -0.8 in all three lines; for z-score: stronger effect = lower value
Summary of the method: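 Three TFE3-fusion RCC lines (UOK109, UOK124, UOK145), 500 cells/well in complete medium, were treated with MIPE 4.0 compounds for 48 hours at 37 C. Viability was by CellTiter-Glo luminescence, normalized to DMSO (100%) and empty wells (0%); curves fitted over 11 concentrations.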

[11] = measured here: PEO1 parental Z-AUC
[12] = TFE3-RCC UOK109 viability, measured here: UOK109 Z-AUC
[13] = TFE3-RCC viability, measured here: UOK124 Z-AUC
[14] = TFE3-RCC viability, measured here: UOK145 Z-AUC
Potency means the concentration at half of the fitted maximal effect.

SMILES	Potency [1]	Potency [2]	Potency [3]	Potency [4]	Potency [5]	Potency [6]	Potency [7]	Potency [8]	Z-AUC [9]	Z-AUC [9, 11]	Z-AUC ([9]; measured here: PEO4 Z-AUC)	Potency ([10]; TFE3-RCC UOK109 viability)	z-score [10, 12]	z-score [10, 13]	z-score [10, 14]	Potency [9]
CCCCc1nc2cc(C=CC(=O)NO)ccc2n1CCN(CC)CC	10.5 nM (active)	264 nM (active)	1660 nM (active)	13.2 nM (active)	1320 nM (active)	833 nM (active)	372 nM (active)	187 nM (active)								
CC(C)c1nn(-c2c(Cl)cccc2Cl)c2nc(Cc3ccc(OCCO)cc3)[nH]c(=O)c12	37.2 nM (active)	93.5 nM (active)	74.3 nM (active)	46.9 nM (active)	118 nM (active)	264 nM (active)	52.6 nM (active)	209 nM (active)	-1.25 (inactive)	-2.35	-1.5	132 nM (active)	-2.2	-1.63	-2.67	
O=C(NC1CCNCC1)c1[nH]ncc1NC(=O)c1c(Cl)cccc1Cl	590 nM (active)	662 nM (active)	833 nM (active)	166 nM (active)	1050 nM (active)	526 nM (active)	332 nM (active)	264 nM (active)		-1.49	-1.05					977 nM (active)
Nc1cc(C(F)(F)F)c(-c2cc(N3CCOCC3)nc(N3CCOCC3)n2)cn1	743 nM (active)	264 nM (active)	935 nM (active)	1480 nM (active)	526 nM (active)	2640 nM (active)	66.2 nM (active)	41.8 nM (active)	-2.03 (inactive)	-1.2	-0.609	662 nM (active)	-0.856	-0.844	-1.62	
COc1cc(=C2C=c3ccccc3=N2)[nH]c1=Cc1[nH]c(C)cc1C	1660 nM (active)	2090 nM (active)	1480 nM (active)	5900 nM (active)	1660 nM (active)	4180 nM (active)	1050 nM (active)	935 nM (active)								
COc1ccc(F)c(F)c1C(=O)c1cnc(NC2CCN(S(C)(=O)=O)CC2)nc1N	935 nM (active)	2350 nM (active)	2090 nM (active)	743 nM (active)	2960 nM (active)	3320 nM (active)	1480 nM (active)	3320 nM (active)		-1.69	-1.31					871 nM (active)
Cc1cc(CN2CCN(c3c(Br)cnc4nc(-c5ccc(N6CCN(C)CC6)cc5)[nH]c34)CC2)no1	3320 nM (active)	10500 nM (active)	6620 nM (active)	3320 nM (active)	29600 nM (active)	18700 nM (active)	1050 nM (active)	2960 nM (active)	0.133 (inactive)	0.0389	-0.2					
Cc1ccc(C(=O)Nc2cccc(C(F)(F)F)c2)cc1-c1ccc2nc(NCCN3CCOCC3)ncc2c1	11800 nM (active)	5900 nM (active)	4690 nM (active)	5900 nM (active)	5900 nM (active)	18700 nM (active)	2960 nM (active)	18700 nM (active)								
Cc1ccc(NC(=O)C2(c3ccc4c(c3)OC(F)(F)O4)CC2)nc1-c1cccc(C(=O)O)c1	46.9 nM (active)	83.3 nM (active)	105 nM (active)	33.2 nM (active)	93.5 nM (active)	74.3 nM (active)	46.9 nM (active)	41.8 nM (active)	0.456 (inactive)	0.813	0.515	235 nM (active)	-2.27	-1.92	-1.79	
COCCn1c2c([n+](Cc3cnccn3)c1C)C(=O)c1ccccc1C2=O	14.8 nM (active)	41.8 nM (active)	18.7 nM (active)	23.5 nM (active)	23.5 nM (active)	59 nM (active)	13.2 nM (active)	14.8 nM (active)		-3.26	-3.48	83.3 nM (active)	-3.55	-3.42	-3.23	49 nM (active)
O=c1[nH]nc(Sc2ncc([N+](=O)[O-])s2)n1-c1ccc2c(c1)OCCO2	2350 nM (active)	2350 nM (active)	743 nM (active)	1480 nM (active)	3720 nM (active)	8330 nM (active)	2960 nM (active)	2960 nM (active)	0.0772 (inactive)	0.187	-0.291					
C[C@@H](Oc1cc(-c2cnn(C3CCNCC3)c2)cnc1N)c1c(Cl)ccc(F)c1Cl	4180 nM (active)	2350 nM (active)	6620 nM (active)	14800 nM (active)	13200 nM (active)	18700 nM (active)	2640 nM (active)	8330 nM (active)	0.111 (inactive)	-0.187	-0.116					
COc1ccc(OC)c(-c2nnc3ccc(-c4ccc(OC)c(O[C@@H]5CCOC5)c4)nn23)c1	6620 nM (active)	9350 nM (active)	8330 nM (active)	7430 nM (active)	18700 nM (active)	23500 nM (active)	6620 nM (active)	7430 nM (active)	-1.33 (inactive)	-1.59	-1.98					
